Assay outcomes from PubChem.
TexasRed autofl: compounds fluorescent in Texas Red spectral region; Compound fluorescence, Texas Red channel, 547/618 nm; active compounds read high; AID 587; max dye-equivalent concentration, M; actives 0.06% (n = 59,000); in the data active = max dye-equivalent concentration above about 10 nM; inconclusive = between about 1.1 nM and that limit
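qHTS profiling of intrinsic compound fluorescence; 100 mM Tris pH 8.0; 15 min RT; ex 547 / em 618 nm; response expressed as Texas Red dye-equivalent concentration from six-point plate standard.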
A488 fluor: compound fluoresces in the A488 spectral region; max dye equivalency, M; actives 0.1% (n = 59,000); compound autofluorescence, A488 spectral region, dye equivalency; Compound Type: qHTS ECL - MLSMR; AID 591
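Compound autofluorescence was read in 100 mM Tris pH 8.0 after 15 min at room temperature, ex 480 nm/em 540 nm. Intensities were converted to A488 dye-equivalent concentration using an on-plate six-point A488 standard curve.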
Rhodamine autofl: rhodamine region autofluorescence | Rhodamine-region fluorescence, 547/598 nm, Tris buffer; active compounds read high | max dye-equivalent concentration, M | actives 0.05% (n = 59,000) | AID 594; in the data active = max dye-equivalent concentration above about 11 nM; inconclusive = between about 1.1 nM and that limit
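Compound fluorescence in 100 mM Tris, pH 8.0, read after 15 min at room temperature with 547 nm excitation and 598 nm emission. Output is dye-equivalent concentration from an on-plate rhodamine standard series.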
Fluorescein autfl: fluorescein region autofluorescence; Compound autofluorescence, 480/540 nm, fluorescein-equivalent; active compounds read high; max fluorescein-equivalent concentration, M; actives 0.91% (n = 59,000); in the data active = max fluorescein-equivalent concentration above about 10 nM; inconclusive = between about 1.1 nM and that limit
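Compounds (23 nL) in 100 mM Tris pH 8.0, 15 min at room temperature, then fluorescence read at 480 nm excitation/540 nm emission. Signal converted to fluorescein-equivalent concentration from an on-plate fluorescein standard curve.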
A647 fluor: compound fluoresces in the A647 spectral region | 59,000 tested, under 10 active | max dye-equivalent concentration, M | Compound fluorescence, A647 channel (570/671 nm), Tris buffer
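Tris 100 mM pH 8.0; cpd + A647 stds pin-transferred; 15 min RT; CCD imager, ex 570/em 671. Output = A647-equivalent conc. per cpd conc.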
Resorufin autofl: compound fluoresces in the resorufin spectral region | Compound fluorescence, resorufin region 547/598 nm, buffer; active compounds read high | max dye-equivalent concentration, M | actives 0.04% (n = 59,000)
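Tris 100 mM pH 8.0; compound added, 15 min RT; CCD imager read, ex 547 nm/em 598 nm; signal normalized to resorufin standard curve (six concentrations per plate) as dye-equivalent concentration.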
A number is an active result; ! = a repeat was not active. An excerpt weighted towards active compounds, which were near 0.95% of everything screened. Unless noted, the rule behind the calls is not given here.

What do the screens show for `COc1ccc2[nH]cc(CCNc3ccnc(-c4ccc(N(C)C)cc4)n3)c2c1`?
TexasRed autofl: inactive; A488 fluor: inactive; Rhodamine autofl: inactive; Fluorescein autfl: inconclusive; A647 fluor: inactive; Resorufin autofl: inactive

Results for O=C(O)CNc1ccc(C(=O)O)cc1 ?
TexasRed autofl: inactive; A488 fluor: inactive; Rhodamine autofl: inactive; Fluorescein autfl: inactive; A647 fluor: inactive; Resorufin autofl: inactive

What do the screens show for `O=c1cnc2cnc(Oc3cccc(Cl)c3)nc2n1C1CC1`?
TexasRed autofl: inactive; A488 fluor: inactive; Rhodamine autofl: inactive; Fluorescein autfl: inactive; A647 fluor: inactive; Resorufin autofl: inactive

What do the screens show for `CC1CC=C2C(C#N)=C(N)C(C#N)(C#N)C(c3cccs3)C2C1` (stereo unspecified)?
TexasRed autofl: inactive; A488 fluor: inactive; Rhodamine autofl: inactive; Fluorescein autfl: 2.7e-08M; A647 fluor: inactive; Resorufin autofl: inactive

Results for O=C(N[C@@H](CO)[C@@H](O)c1ccc([N+](=O)[O-])cc1)C(Cl)Cl ?
TexasRed autofl: inactive; A488 fluor: inactive; Rhodamine autofl: inactive; Fluorescein autfl: inactive; A647 fluor: inactive; Resorufin autofl: inactive

How did CN1CCc2c(cc(O)c(O)c2Cl)[C@H](c2cccc(Cl)c2)C1 do in these assays?
TexasRed autofl: inactive; A488 fluor: inactive; Rhodamine autofl: inactive; Fluorescein autfl: inconclusive; A647 fluor: inactive; Resorufin autofl: inactive

How did CCOC(=O)Nc1ccc(NCc2ccc(F)cc2)nc1N do in these assays?
TexasRed autofl: inactive; A488 fluor: inactive; Rhodamine autofl: inactive; Fluorescein autfl: 1.6e-08M; A647 fluor: inactive; Resorufin autofl: inactive

Results for CN(C)CC[C@H](c1ccc(Cl)cc1)c1ccccn1 ?
TexasRed autofl: inconclusive; A488 fluor: inactive; Rhodamine autofl: inactive; Fluorescein autfl: 1.32e-08M!; A647 fluor: inactive; Resorufin autofl: inactive

Results for COc1cc(/C=c2\s/c(=C(/C#N)C(=O)N3CCCC3)n(-c3ccccc3)c2=O)ccc1O ?
TexasRed autofl: inactive; A488 fluor: inactive; Rhodamine autofl: inactive; Fluorescein autfl: inconclusive; A647 fluor: inactive; Resorufin autofl: inactive

Results for COc1ccc(C(=O)N2CCC3(CCCN(c4cccc(-c5ccccc5)c4)C3)CC2)cc1 ?
TexasRed autofl: inactive; A488 fluor: inactive; Rhodamine autofl: inactive; Fluorescein autfl: 1.4e-08M; A647 fluor: inactive; Resorufin autofl: inactive

How did CCOC(=O)[C@@H](O)Cc1cnc2ccccc2n1 do in these assays?
TexasRed autofl: inactive; A488 fluor: inactive; Rhodamine autofl: inactive; Fluorescein autfl: inconclusive; A647 fluor: inactive; Resorufin autofl: inactive

Results for Cn1cccc1C(=O)N1CCC[C@@]2(CCN(c3ccccc3)C2)C1 ?
TexasRed autofl: inactive; A488 fluor: inactive; Rhodamine autofl: inactive; Fluorescein autfl: 1.1e-08M; A647 fluor: inactive; Resorufin autofl: inactive

Results for Cc1cccc(-n2c(O)c(C=Nc3ccc4c(c3)OCO4)c3ccccc3c2=O)n1 ?
TexasRed autofl: inactive; A488 fluor: inconclusive; Rhodamine autofl: inactive; Fluorescein autfl: 5.8e-08M; A647 fluor: inactive; Resorufin autofl: inactive

Results for COCCNc1ccnc(-c2ccccc2CN(C)C)n1 ?
TexasRed autofl: inactive; A488 fluor: inactive; Rhodamine autofl: inactive; Fluorescein autfl: inconclusive; A647 fluor: inactive; Resorufin autofl: inactive

Results for CN(C)c1ccc(N/C=C/C(=O)c2ccc(F)cc2)cc1 ?
TexasRed autofl: inactive; A488 fluor: inactive; Rhodamine autofl: inactive; Fluorescein autfl: 2.4e-08M; A647 fluor: inactive; Resorufin autofl: inactive

What do the screens show for `COc1cccc2c1C(=O)c1c(O)c3c(c(O)c1C2=O)C[C@](O)(C(=O)CO)C[C@H]3O[C@@H]1C[C@H](N)[C@H](O)[C@H](C)O1`?
TexasRed autofl: 9.46e-08M; A488 fluor: 1.3e-08M; Rhodamine autofl: 9.8e-08M; Fluorescein autfl: 3e-07M; A647 fluor: inactive; Resorufin autofl: 7.18e-08M

Results for O=c1oc2c(CN3CCCCCC3)c(O)ccc2cc1-c1nc2ccccc2[nH]1 ?
TexasRed autofl: inactive; A488 fluor: 1.4e-07M; Rhodamine autofl: inactive; Fluorescein autfl: 3e-06M; A647 fluor: inactive; Resorufin autofl: inactive

What do the screens show for `C=CCn1c(/N=C/c2ccc(N(C)C)cc2)nc2ccccc21`?
TexasRed autofl: inactive; A488 fluor: inactive; Rhodamine autofl: inactive; Fluorescein autfl: 2.1e-08M; A647 fluor: inactive; Resorufin autofl: inactive

Results for COCCn1c(=O)c(C)nc2cnc(N3CCNCC3)nc21 ?
TexasRed autofl: inactive; A488 fluor: inactive; Rhodamine autofl: inactive; Fluorescein autfl: inactive; A647 fluor: inactive; Resorufin autofl: inactive

How did O=C(CN1c2cccc3cccc(c23)S1(=O)=O)N1CCOCC1 do in these assays?
TexasRed autofl: inactive; A488 fluor: inconclusive; Rhodamine autofl: inactive; Fluorescein autfl: 3.7e-08M; A647 fluor: inactive; Resorufin autofl: inactive

How did CCN1CC=C2C(C#N)=C(N)C(C#N)(C#N)C(CCc3ccccc3)C2C1 (stereo unspecified) do in these assays?
TexasRed autofl: inactive; A488 fluor: inconclusive; Rhodamine autofl: inactive; Fluorescein autfl: 1.3e-07M; A647 fluor: inactive; Resorufin autofl: inactive

What do the screens show for `COc1cc(/C=C/C(=O)CC(=O)/C=C/c2ccc(O)c(OC)c2)ccc1O`?
TexasRed autofl: inactive; A488 fluor: inactive; Rhodamine autofl: inactive; Fluorescein autfl: inconclusive; A647 fluor: inactive; Resorufin autofl: inactive

What do the screens show for `O=C(NC1CCCC1)c1cnn2c(C(F)(F)F)cc(-c3ccc4c(c3)OCO4)nc12`?
TexasRed autofl: inactive; A488 fluor: inconclusive; Rhodamine autofl: inactive; Fluorescein autfl: 4.57e-08M; A647 fluor: inactive; Resorufin autofl: inactive

Results for O=C(O)CCCNc1cc(N2CCC3(CC2)OCCO3)c2noc3c2c1C(=O)c1ccccc1-3 ?
TexasRed autofl: 1e-08M; A488 fluor: inactive; Rhodamine autofl: inconclusive; Fluorescein autfl: 1.3e-08M; A647 fluor: inactive; Resorufin autofl: inconclusive

How did c1ccc(N2CCN(c3nc4ccccc4n4nnnc34)CC2)cc1 do in these assays?
TexasRed autofl: inactive; A488 fluor: inactive; Rhodamine autofl: inactive; Fluorescein autfl: 1.85e-08M; A647 fluor: inactive; Resorufin autofl: inactive

Results for COc1cccc(CSCC(=O)O)c1 ?
TexasRed autofl: inactive; A488 fluor: inactive; Rhodamine autofl: inactive; Fluorescein autfl: inactive; A647 fluor: inactive; Resorufin autofl: inactive

What do the screens show for `O=C(O)c1cccc(OCCO)c1`?
TexasRed autofl: inactive; A488 fluor: inactive; Rhodamine autofl: inactive; Fluorescein autfl: inconclusive; A647 fluor: inactive; Resorufin autofl: inactive

Results for NCCNS(=O)(=O)c1ccc(N)cc1 ?
TexasRed autofl: inactive; A488 fluor: inactive; Rhodamine autofl: inactive; Fluorescein autfl: inactive; A647 fluor: inactive; Resorufin autofl: inactive
